Compounds with a hit are over-represented: about 6.9% of the library has one in this group of screens.
VDR inhibitor: Inhibitors of the vitamin D receptor (VDR): qHTS | AID 504847, 2011 | 0.93% of 400,000 active | Potency, µM, inactives show max response, negative = inhibition, hits mostly inhibitors | Vitamin D3 receptor (Homo sapiens), P11473 | VDR-SRC2-3 peptide fluorescence polarization, 2 h; further: on the % scale 0 is the no-effect control and ±100 the full control effect
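Two reagent solutions held at 4 deg C in the dark were dispensed, compounds pinned at 23 nl, and the mixture incubated 2 h at room temperature. Read-out: fluorescence polarization of VDR–SRC2-3 peptide binding.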
HP1b chromo inh: HTS for Inhibitors of HP1-beta Chromodomain Interactions with Methylated Histone Tails. Potency, µM (titrated, usually from 114 µM), for the others: at the highest dose activity change, negative = inhibition, actives largely listed as inhibitors. AID 540317, 2011. 0.56% of 390,000 active. AlphaScreen HP1-beta / biotin-H3K9me3 peptide binding; further: nearly all actives have a fitted effect of over 70% in size
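HP1-beta protein (50 nM final) preincubated 30 min at room temperature with biotinylated H3(1-18)K9me3 peptide (50 nM) in PBS pH 7.4, 0.01% Tween-20, then compound added for 30 min. AlphaScreen streptavidin donor/nickel chelate acceptor beads (10 ug/mL final), 30 min dark, luminescence read.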
JMJD2A Tudor inh: qHTS Assay for Inhibitors of JMJD2A-Tudor Domain | Lysine-specific demethylase 4A (Homo sapiens), O75164 | AlphaScreen JMJD2A-Tudor / H3K4me3 peptide binding | Potency, µM (doses to about 114 µM), without a hit: at the highest dose activity change, negative = inhibition, most hits filed as inhibitors | 4.4% of 390,000 active | AID 504339, 2011; further: on the % scale 0 is the no-effect control and ±100 the full control effect; nearly all actives have a fitted effect of over 50% in size
L3MBTL1 block: qHTS Assay for the Inhibitors of L3MBTL1; Lethal(3)malignant brain tumor-like protein 1 (Homo sapiens), Q9Y468; AlphaScreen L3MBTL1–H3K9me1 peptide binding; Potency, µM (top dose mostly 57.1 µM), for inactives: at the highest dose activity, negative = inhibition, usual class: inhibitors; 0.66% of 230,000 active; further: on the % scale 0 is the no-effect control and ±100 the full control effect; nearly all actives have a fitted effect of over 60% in size
Target sequence (Q9Y468 whole entry, looked up): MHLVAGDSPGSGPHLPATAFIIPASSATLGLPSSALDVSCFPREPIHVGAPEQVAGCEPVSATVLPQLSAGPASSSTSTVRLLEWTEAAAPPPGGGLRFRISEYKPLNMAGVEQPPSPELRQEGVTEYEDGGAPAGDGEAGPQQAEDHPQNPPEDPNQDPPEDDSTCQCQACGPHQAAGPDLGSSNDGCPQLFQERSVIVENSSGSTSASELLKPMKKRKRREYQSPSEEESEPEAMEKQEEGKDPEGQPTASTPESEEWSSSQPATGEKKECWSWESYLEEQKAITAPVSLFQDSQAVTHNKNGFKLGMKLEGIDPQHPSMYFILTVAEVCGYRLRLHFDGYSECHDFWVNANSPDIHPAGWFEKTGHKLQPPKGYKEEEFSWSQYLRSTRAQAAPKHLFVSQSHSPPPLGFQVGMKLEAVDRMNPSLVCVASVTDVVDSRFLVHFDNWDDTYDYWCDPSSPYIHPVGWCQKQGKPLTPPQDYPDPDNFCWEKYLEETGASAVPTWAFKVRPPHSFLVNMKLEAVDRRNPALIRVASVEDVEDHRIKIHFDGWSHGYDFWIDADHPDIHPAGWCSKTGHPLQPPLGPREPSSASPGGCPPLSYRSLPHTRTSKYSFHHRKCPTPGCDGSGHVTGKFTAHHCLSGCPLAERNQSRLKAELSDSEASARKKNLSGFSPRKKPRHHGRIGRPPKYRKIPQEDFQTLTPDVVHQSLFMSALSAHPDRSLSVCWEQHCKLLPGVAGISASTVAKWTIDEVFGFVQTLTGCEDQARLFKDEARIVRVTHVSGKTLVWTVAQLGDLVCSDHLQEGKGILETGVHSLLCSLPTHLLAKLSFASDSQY
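AlphaScreen assay: L3MBTL1 (50 nM final) was preincubated 30 min at room temperature with biotinylated H3(1-15)K9me1 peptide (75 nM final), then 30 min with library compounds; streptavidin donor and nickel chelate acceptor beads (10 ug/mL final) added, 30 min dark.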
BAZ2B inh: qHTS Assay for Inhibitors of BAZ2B; Bromodomain adjacent to zinc finger domain protein 2B (Homo sapiens), Q9UIF8; AlphaScreen BAZ2B-H3K14Ac peptide displacement; Potency, µM (top dose mostly 114 µM), for inactives: at the highest dose activity change, negative = inhibition, most hits filed as inhibitors; 4.4% of 360,000 active; AID 504333, 2011; further: on the % scale 0 is the no-effect control and ±100 the full control effect; nearly all actives have a fitted effect of over 60% in size
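AlphaScreen displacement of biotin-H3(5-23)K14Ac peptide (50 nM final) from BAZ2B (50 nM final) in PBS pH 7.4, 0.01% Tween-20; complex preformed 30 min RT, then compounds (top 110 uM) 30 min RT, beads 20 min dark.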
PLK1 PBD block: qHTS for Inhibitors of PLK1-PDB (polo-like kinase 1 - polo-box domain): Primary Screen | Serine/threonine-protein kinase PLK1 (Homo sapiens), P53350 | Plk1 PBD binding of FITC phosphopeptide, fluorescence polarization | Potency, µM, for inactives: max response, negative = inhibition, usual class: inhibitors | 2.8% of 360,000 active | AID 720504, 2013; further: series mostly up to about 57 µM; on the % scale 0 is the no-effect control and ±100 the full control effect; nearly all actives have a fitted effect of over 65% in size
Starred values were filed as active, the others as inactive; ? = inconclusive; . = not tested or not shown; [ ] = remark or other dose. The call rests on the fitted dose curve; in most records, active means well fitted curve in the direction sought with a large enough effect; inconclusive means small, poorly fitted or top-dose-only effect, or another doubt; inactive means no such curve, though single readings can be large; an effect the other way counts as inactive or inconclusive. Potency means the concentration at half of the fitted maximal effect.

SMILES | VDR inhibitor | HP1b chromo inh | JMJD2A Tudor inh | L3MBTL1 block | BAZ2B inh | PLK1 PBD block
COC(=O)C(CCSC)NC(=O)c1cc2c(n(-c3ccc(C)cc3)c1=O)CC(C)(C)CC2=O (centres undefined) | -4.7% | 23.5% | -18.7% | . | -6.1% | .
Cc1ccc(S(=O)(=O)c2ccc([N+](=O)[O-])cn2)cc1 | 25.1µM* | 5.7%[57 µM] | -28.8% | . | ? | ?
CCn1c(CCNC(=O)c2ccc(Cl)cc2)n[nH]c1=S | 10.7% | 21.4% | 10µM* | . | 4.7% | -8.1%
Cc1cccc(C(=O)Nc2nnc(-c3ccco3)o2)c1 | 12.2% | 35.3% | ? | 3.7% | 44.7µM* | 2.3%
COc1ccc(-c2noc(CN3CCN(C(=O)c4cccs4)CC3)n2)c(OC)c1OC | -18.5% | 5.8% | -33.6% | . | -4.2% | 21.2µM*
O=C(Nc1cccc(Oc2ccc(C(=O)O)c(C(=O)O)c2)c1)c1ccc(-c2ccccc2)cc1 | 2.0% | ? | -14.0%[11.4 µM] | . | 50.1µM* | 18.9µM*
COc1cccc(NC(=O)C2CCC(CNS(=O)(=O)c3ccc4c(c3)CCCC(=O)N4)CC2)c1 (centres undefined) | 9.8% | 15.5% | -1.3% | . | 2.0% | .
O=c1c(-c2ccccc2)c1-c1ccccc1 | 44.7µM* | . | . | . | -9.5% | .
COc1cccc(C(=O)N2CCN(Cc3ccc(OC)cc3OC)CC2)c1 | -5.5% | ? | 12.6µM* | 0.0% | 25.1µM* | 2.6%
CN1CCN(c2ccc(S(=O)(=O)N3CCCCC3)cc2NC(=O)/C=C/c2ccc(Cl)c([N+](=O)[O-])c2)CC1 | 4.1% | ? | 44.7µM* | -15.7% | ? | -6.1%
CCc1cc(C)cc(OCCNC(=O)c2cncc(Br)c2)c1 | 4.0% | 24.8% | -5.2% | . | 3.3% | -15.2%
CC1(C)Cc2c(cnn2-c2ccccc2)C(NC(=O)CCCn2cncn2)C1 (centres undefined) | -23.8% | 25.9% | -11.1% | . | -17.1% | -3.7%
O=C(Nc1ccccn1)C(=O)Nc1ccccn1 | -11.1% | 29.9% | -6.7% | -6.5% | -7.0% | -5.4%
CCOC(=O)c1ccccc1NC(=O)N1CCN2CCCCC2C1 (centres undefined) | 5.5% | 24.0% | -12.1% | . | -9.4% | .
CCCC(=O)N(Cc1cc(=O)[nH]c2ccccc12)c1ccc(C)cc1 | ? | -9.2% | 89.1µM* | . | -3.0% | 0.0%
CC(=O)Oc1ccc(C23c4ccccc4C2(OC(C)=O)c2cc(OC(C)=O)ccc23)cc1 (centres undefined) | -6.6% | 81.0%[57 µM] | 41.4% | . | . | 11.3%
CN(C)CCNC(=O)c1ccc2nc(Cc3ccccc3)oc2c1 | 2.0% | 12.2%[57 µM] | -10.9% | . | -3.5% | .
COc1ccccc1NC(=O)C1=C(C)Nc2nc(SCc3ccccc3)nn2C1c1cccnc1 (centres undefined) | -10.1% | 14.8% | -18.8% | . | 79.4µM* | .
CC(=O)Nc1nc(C)c(CCC2OCCO2)c(=O)[nH]1 | -10.3% | 24.5% | -2.8% | . | -12.0% | 0.1%
Cc1ccc2nc(-c3ccc(N4C(=NC(=O)CCC(=O)O)SC5CS(=O)(=O)CC54)cc3)sc2c1 (centres undefined) | -5.3% | ? | ? | 12.6µM* | ? | -13.3%
CCn1c(C)c(C)c2cc(C(=O)N3CCCC3)ccc21 | 4.1% | -0.9% | -24.4% | . | -36.4% | -14.8%
COc1ccc(CC(CC(=O)O)C(=O)Nc2ccc(Cl)c(Cl)c2)cc1 (centres undefined) | ? | 1.5% | 8.91µM* | -0.2% | 2.7% | 0.4%
Cc1c(O)ccoc1=O | -1.8% | 32.2% | 28.2µM* | 9.6% | -21.3% | 0.4%
Cc1c(C(=O)O)cccc1-c1ccc(C=O)o1 | 7.4% | 5.1% | -30.7% | ? | -9.9% | -2.2%
CCOc1cc(/C=C2\C(=O)N(c3ccc(C(N)=O)cc3)N=C2C)ccc1OC(=O)c1cccs1 | 50.1µM* | -21.4% | -28.1% | -16.6% | 50.1µM* | ?
SMILES | VDR inhibitor | HP1b chromo inh | JMJD2A Tudor inh | L3MBTL1 block | BAZ2B inh | PLK1 PBD block
Cn1cc(/C=N/NC(N)=S)c2ccccc21 | -15.5% | 23.1% | -24.8% | -5.7% | -32.1% | -5.6%
CCN1CCN(C(c2ccccc2)c2c(O)cc(C)n(CCOC)c2=O)CC1 (centres undefined) | 9.6% | 19.7%[57 µM] | -10.7% | . | 3.3% | .
CCOC(=O)c1ncccc1NC(=O)CC(=O)Nc1cccnc1C(=O)OCC | 19.9% | 20.5% | 12.6µM* | . | . | -3.2%
CCc1ccc(NC(=O)c2ccc3c(c2)nnn3CC)cc1 | 1.2% | 7.3% | -6.8% | . | 0.4% | .
C=C1CC2C(=O)N(Cc3ccccc3)C(C(=O)O)C1N2C(=O)OC(C)(C)C (centres undefined) | -8.3% | 16.6% | -16.6% | . | . | .
CCn1ccc2cc(S(=O)(=O)N3CCC(C(=O)NCCOC)CC3)ccc21 | 3.7% | 26.7%[57 µM] | 0.0% | . | -1.7% | .
CCCCn1c(N)c(N(CCOC)C(=O)c2ccc(-c3ccc(C(C)=O)cc3)o2)c(=O)[nH]c1=O | -0.8% | 16.7% | ? | 0.5% | 70.8µM* | -0.8%
CC(=O)c1cc(-c2ccccc2)n(CCC(=O)NCc2cccs2)c1C | 3.5% | 2.8% | -15.0% | 2.0%[11.4 µM] | 50.1µM* | -0.9%
CCOC(=O)C1CCCN(C(=O)CC(C)c2ccccc2)C1 (centres undefined) | 13.2% | 24.8% | -11.0% | -7.3% | 4.8% | -8.4%
Cc1cccc(OCC(O)CN2CCN(c3ccccn3)CC2)c1C (centres undefined) | 3.1% | 2.1% | 79.4µM* | . | -20.8%[57.1 µM] | -11.4%
COc1ccccc1CNC(=O)c1ccc(CN2CC(=O)N3CCCCC3C2=O)cc1 (centres undefined) | 0.9% | -20.7% | -14.9% | . | -5.0% | .
CN(Cc1ccccc1)c1nc2c(S(=O)(=O)c3ccccc3)nnn2c2ccsc12 | 23.3% | 49.9% | -9.9% | . | -10.1% | .
O=C(NCCS(=O)(=O)N1CCN(c2cccc(Cl)c2)CC1)C(c1ccccc1)c1ccccc1 | 7.9% | 24.5%[57 µM] | -0.6% | . | -2.9% | .
O=c1c2ccccc2n(Cc2ccccc2F)c(=O)n1Cc1ccccc1F | 40.0% | 10.8% | 3.8% | 12.0% | 11.2% | -0.4%
CC(C)=CCC12Oc3cc(O)ccc3C1(O)Oc1cc(O)c([C@H]3C=C(C)CC(c4ccc(O)cc4O)[C@H]3C(=O)c3ccc(O)cc3O)c(O)c1C2=O (some centres undefined) | -23.5% | -11.2% | 39.8µM* | . | . | -9.3%
